# From PubChem
# Dicer inh – inhibitors of Dicer pre-microRNA processing, primary screen, biochemical, cat-ELCCA, chemiluminescence. z-score at 25 µM. AID 1347074, 2019. 47,000 compounds, 6% hits. Endoribonuclease Dicer (Homo sapiens), Q9UPY3. cat-ELCCA pre-miR-21 Dicer processing; hits give high values; in the data active means z-score above about 3, passing the limit was not always enough;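 further: plate controls were vehicle for no effect and no enzyme for full effect; higher signal means more uncleaved substrate so more Dicer inhibition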
# Target sequence (Q9UPY3 whole entry, looked up): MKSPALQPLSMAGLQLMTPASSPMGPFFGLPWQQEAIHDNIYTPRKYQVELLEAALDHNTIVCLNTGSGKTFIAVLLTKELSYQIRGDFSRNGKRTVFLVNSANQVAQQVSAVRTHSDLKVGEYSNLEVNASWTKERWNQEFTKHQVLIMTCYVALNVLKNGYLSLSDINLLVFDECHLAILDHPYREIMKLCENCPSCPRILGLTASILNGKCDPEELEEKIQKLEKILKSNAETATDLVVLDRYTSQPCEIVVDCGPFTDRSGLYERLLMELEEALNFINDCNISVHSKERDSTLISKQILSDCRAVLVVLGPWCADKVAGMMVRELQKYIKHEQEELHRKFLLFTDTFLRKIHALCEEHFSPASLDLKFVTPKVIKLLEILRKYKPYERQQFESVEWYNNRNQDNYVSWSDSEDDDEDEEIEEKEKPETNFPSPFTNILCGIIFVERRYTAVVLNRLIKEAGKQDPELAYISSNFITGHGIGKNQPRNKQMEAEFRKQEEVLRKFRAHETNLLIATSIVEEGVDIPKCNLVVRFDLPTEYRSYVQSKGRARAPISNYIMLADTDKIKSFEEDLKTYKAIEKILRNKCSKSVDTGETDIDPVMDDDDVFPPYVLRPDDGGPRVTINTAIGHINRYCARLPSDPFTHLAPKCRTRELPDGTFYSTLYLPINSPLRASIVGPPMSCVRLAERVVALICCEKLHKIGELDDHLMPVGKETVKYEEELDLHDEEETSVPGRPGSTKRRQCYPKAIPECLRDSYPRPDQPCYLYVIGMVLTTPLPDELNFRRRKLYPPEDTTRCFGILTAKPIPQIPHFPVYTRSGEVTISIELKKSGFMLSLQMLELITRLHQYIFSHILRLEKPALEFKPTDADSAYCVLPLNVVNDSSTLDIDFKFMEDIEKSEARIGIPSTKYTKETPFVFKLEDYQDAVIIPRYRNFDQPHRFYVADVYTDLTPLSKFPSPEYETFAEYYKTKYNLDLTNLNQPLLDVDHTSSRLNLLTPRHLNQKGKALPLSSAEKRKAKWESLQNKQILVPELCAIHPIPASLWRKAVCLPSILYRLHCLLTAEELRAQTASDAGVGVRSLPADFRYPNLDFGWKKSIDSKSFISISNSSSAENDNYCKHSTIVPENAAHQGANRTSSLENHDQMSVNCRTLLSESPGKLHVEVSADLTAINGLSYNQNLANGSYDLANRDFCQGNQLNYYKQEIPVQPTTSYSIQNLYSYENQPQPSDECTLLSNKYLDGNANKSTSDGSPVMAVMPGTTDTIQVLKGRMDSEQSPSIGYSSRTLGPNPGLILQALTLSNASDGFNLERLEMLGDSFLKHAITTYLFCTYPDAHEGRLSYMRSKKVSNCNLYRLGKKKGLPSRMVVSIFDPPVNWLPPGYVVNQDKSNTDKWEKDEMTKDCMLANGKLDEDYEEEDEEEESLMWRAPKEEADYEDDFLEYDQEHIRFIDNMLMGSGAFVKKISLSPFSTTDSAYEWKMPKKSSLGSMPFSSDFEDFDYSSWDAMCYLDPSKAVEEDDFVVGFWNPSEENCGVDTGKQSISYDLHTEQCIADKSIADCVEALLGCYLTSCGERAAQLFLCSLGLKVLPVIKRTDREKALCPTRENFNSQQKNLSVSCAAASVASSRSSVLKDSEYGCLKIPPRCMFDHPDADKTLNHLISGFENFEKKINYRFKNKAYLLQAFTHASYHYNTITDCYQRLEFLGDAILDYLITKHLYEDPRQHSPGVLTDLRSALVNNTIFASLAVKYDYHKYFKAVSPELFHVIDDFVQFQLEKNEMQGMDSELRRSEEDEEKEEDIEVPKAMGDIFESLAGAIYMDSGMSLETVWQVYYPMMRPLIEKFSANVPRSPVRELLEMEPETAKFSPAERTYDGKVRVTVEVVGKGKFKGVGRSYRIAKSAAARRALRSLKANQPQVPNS
# * marks the source's active call; other numbers are inactive results. The sample as a whole holds a higher share of hits than the screen did.
SMILES,Dicer inh
CC(C)(C)OC(=O)NC1CCNCC1,-0.38
COC(=O)c1ccc2c(c1)N(C)S(=O)(=O)c1cnc(SCC(=O)Nc3ccccc3)nc1-2,5*
CCCS(=O)(=O)N1CCN(Cc2ccc(Br)cc2)CC1,2.4
CCOC(=O)c1cnc(C(F)(F)F)nc1NNC(=O)c1ccc(Cl)cc1,3.2*
O=C1NC(c2ccc3c(c2)OCO3)Nc2ccc([N+](=O)[O-])cc21 (stereo not given),-1.6
COc1ccc(-c2nc(-c3ccccn3)no2)cc1OC,1.2
COc1ccc2c(c1)CCC/C2=N\NC(N)=O,-0.27
Fc1ccc2[nH]c(CN3CCN(c4ccccn4)CC3)cc2c1,0.68
CN(C(=O)Cn1c(-c2cncs2)nc2ccccc21)c1ccccc1,0.95
N/C(=N\OC(=O)c1cnn(-c2ccc(Cl)cc2)c1C(F)(F)F)c1ccc(C(F)(F)F)cc1,-2.2
CCc1ccc(CNc2nc3ccccc3n2CCN(CC)CC)cc1,3.3*
O=C(O)c1cc(-c2ccccn2)nc2ccccc12,-0.85
Cc1ccc(S(=O)(=O)N2CCN(S(=O)(=O)N3CCOCC3)CC2)c(C)c1,-1.9
CCCNS(=O)(=O)c1ccc(C)c(-c2nnc3c4ccccc4c(C)nn23)c1,4.3*
O=C(/C=C(\CC(=O)c1ccccc1)c1ccc(Cl)cc1)c1ccccc1,-1.6
CCN(CC)CCNc1ncnc2c1sc1nc3c(cc12)COC(C)(C)C3,0.98
CCOC(=O)CC(=O)CSc1nc(C)c(C)c(C)c1C#N,0.68
CCOc1ccc(C2C(C(=O)OCc3ccc(OC)cc3)=C(C)NC3=C2C(=O)CC(C)(C)C3)cc1 (stereo not given),1.5
C/C(=N\O)c1ccc(C#Cc2ccccc2)s1,-1.2
O=C(O)C1CC(=O)N(Cc2ccco2)C1 (stereo not given),0.7
O=C(Nc1nccs1)c1ccc2noc(-c3ccc(Cl)cc3)c2c1,-1.6
COc1ccc(C2CC(=O)C3=C(C2)Nc2ccccc2NC3c2cccc(Br)c2)cc1 (stereo not given),2
COc1cc(C2C(C(=O)OCC3CCCO3)=C(C)NC3=C2C(=O)CC(c2cccs2)C3)ccc1O (stereo not given),1.9
COC(=O)c1ccc(C(=O)OC)nc1,3.9*
Oc1ccccc1/C=C/c1nc(-c2ccccc2O)n(-c2ccccc2)n1,11*
SMILES,Dicer inh
O=C1c2ccccc2S(=O)(=O)N1Cc1cccc2ccccc12,-0.65
COc1ccc(CN2CCC(N3CCCCC3)CC2)cc1OC,0.7
CC(=O)N1CCc2cc(Br)ccc21,-0.48
CN(C)CCCOC(=O)c1ccc2c(c1)OCO2,4.8
N#C/C(=C\c1ccc(Cl)cc1Cl)C(N)=S,-0.55
CCOc1ccc2nc(S/C=C/C(=O)c3ccc(CC)cc3)sc2c1,0.46
CN(C)c1ccc(/C=C2/OC(=S)NC2=S)cc1,3.4*
CCOc1cc(C2Nc3ccc4ccccc4c3C3=C2C(=O)CC(C)(C)C3)ccc1O (stereo not given),0.64
CCOC(=O)c1c(C)n(C)c2c1cc(O)c1ccccc12,0.73
CCOc1ccc(NC(=S)Nc2cc(-c3cccs3)[nH]n2)cc1,-0.62
O=C(Nc1nc2n(n1)C(c1ccc(F)cc1)C=C(c1ccccc1)N2)c1cccs1 (stereo not given),1.9
Cn1nc(-c2ccc(Cl)cc2)cc1NC(=O)Nc1ccc(OCc2ccccc2)cc1,-0.67
Cc1ccc(/C=c2\sc3nc4ccccc4n3c2=O)cc1,-0.54
CN(C)/C=C1\N=C(c2cccnc2Oc2ccc(Cl)cc2)OC1=O,19*
Clc1cccc(CN2CCN(Cc3ccncc3)CC2)c1,-0.45
O=C1c2oc3ccc(Br)cc3c(=O)c2C(c2ccc(O)cc2)N1Cc1ccccc1 (stereo not given),0.09
COc1ccc(OC(=O)c2cc3ccccc3o2)cc1,4.7*
Clc1ccc(/C=N/Nc2ncnc3sc4c(c23)CCCC4)cc1,1
O=C(CN1C2=NCCCN2c2ccccc21)c1ccc2c(c1)OCO2,0.97
COC(=O)CSCc1n[nH]c(=O)c2ccccc12,-0.76
O=C(NCc1ccc(F)cc1)c1cnn2c1NC(c1cccs1)CC2C(F)(F)F (stereo not given),2.2
S=C(N/N=C/c1ccc(Cl)c(Cl)c1)NC1CC2CC1C1C=CCC21 (stereo not given),0.09
COc1ccc(C2C(C(=O)c3cccs3)=C(O)C(=O)N2Cc2cccnc2)cc1 (stereo not given),-3
CCOC(=O)C1=C(C)NC2=C(C(=O)CC(C)(C)C2)C1c1ccc(OC(C)=O)cc1 (stereo not given),6.8*
COc1ccc(C2C(C#N)=C(N)Oc3c2ccc2ccccc32)cc1OC (stereo not given),-0.11
SMILES,Dicer inh
Clc1cccc(CN2CCN(C3CCCCC3)CC2)c1,-0.93
O=c1c2c(-c3ccccc3)csc2ncn1Cc1c(F)cccc1Cl,4
CC(C)(C)CC(C)(C)NC(=O)C(C)(C)C,-0.4
CCOC(=O)C1=C(C)N2CCCN=C2S1,3.3*
O=C1NCCN=C(c2ccccc2)c2ccccc21,0.36
COC(=O)COc1ccc2c(=O)c(-c3ccccc3OC)c(C(F)(F)F)oc2c1,2.4
